# Assay results taken from ChEMBL document CHEMBL3988442, “University of Dundee, Small-Polar-MMV Screening Library” (2021).
# For part of these data: Potency and affinity values are given separately.
# What was measured:
# Parameters in all cases: scale not given: direction of the effect not stated beside the values
# [1] = biological target: Protein translocase subunit SecA (Escherichia coli (strain K12)) (UniProt P10408); assay: Assay to Identify E. coli SecA ATPase Inhibitors; type: functional; details: 30 µM
# Chain of Protein translocase subunit SecA (Escherichia coli (strain K12)) (P10408 whole entry): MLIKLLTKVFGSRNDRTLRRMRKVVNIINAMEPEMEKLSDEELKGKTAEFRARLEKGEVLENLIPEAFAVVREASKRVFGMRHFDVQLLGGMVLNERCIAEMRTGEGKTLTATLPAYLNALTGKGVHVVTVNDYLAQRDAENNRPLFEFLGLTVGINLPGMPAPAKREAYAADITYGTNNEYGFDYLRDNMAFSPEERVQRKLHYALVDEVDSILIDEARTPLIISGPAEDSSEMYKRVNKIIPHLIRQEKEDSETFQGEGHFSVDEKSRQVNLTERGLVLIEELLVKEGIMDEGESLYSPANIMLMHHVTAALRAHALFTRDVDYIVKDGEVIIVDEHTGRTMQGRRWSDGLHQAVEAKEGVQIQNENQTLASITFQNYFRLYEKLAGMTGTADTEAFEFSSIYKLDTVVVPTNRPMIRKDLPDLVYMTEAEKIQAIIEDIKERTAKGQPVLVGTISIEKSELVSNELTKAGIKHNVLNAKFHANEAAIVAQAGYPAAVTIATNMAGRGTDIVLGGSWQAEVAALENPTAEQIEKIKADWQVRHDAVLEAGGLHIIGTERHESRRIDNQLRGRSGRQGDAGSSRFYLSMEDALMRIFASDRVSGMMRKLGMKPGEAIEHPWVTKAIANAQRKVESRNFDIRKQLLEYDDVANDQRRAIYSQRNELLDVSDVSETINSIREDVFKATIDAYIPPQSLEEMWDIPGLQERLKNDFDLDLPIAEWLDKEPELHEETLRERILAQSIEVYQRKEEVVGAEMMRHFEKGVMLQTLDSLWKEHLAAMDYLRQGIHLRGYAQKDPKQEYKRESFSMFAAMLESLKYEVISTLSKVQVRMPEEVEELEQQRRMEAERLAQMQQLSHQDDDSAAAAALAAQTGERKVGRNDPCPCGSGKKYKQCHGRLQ
# [2] = biological target: T1, Ubiquitin-activating enzyme e1, putative (Leishmania donovani (strain BPK282A1)) (UniProt E9BSI1); assay: Leishmania donovani Ubiquitin Activating Enzyme (LdE1); type: functional; details: 30 µM
# T1 sequence (whole entry): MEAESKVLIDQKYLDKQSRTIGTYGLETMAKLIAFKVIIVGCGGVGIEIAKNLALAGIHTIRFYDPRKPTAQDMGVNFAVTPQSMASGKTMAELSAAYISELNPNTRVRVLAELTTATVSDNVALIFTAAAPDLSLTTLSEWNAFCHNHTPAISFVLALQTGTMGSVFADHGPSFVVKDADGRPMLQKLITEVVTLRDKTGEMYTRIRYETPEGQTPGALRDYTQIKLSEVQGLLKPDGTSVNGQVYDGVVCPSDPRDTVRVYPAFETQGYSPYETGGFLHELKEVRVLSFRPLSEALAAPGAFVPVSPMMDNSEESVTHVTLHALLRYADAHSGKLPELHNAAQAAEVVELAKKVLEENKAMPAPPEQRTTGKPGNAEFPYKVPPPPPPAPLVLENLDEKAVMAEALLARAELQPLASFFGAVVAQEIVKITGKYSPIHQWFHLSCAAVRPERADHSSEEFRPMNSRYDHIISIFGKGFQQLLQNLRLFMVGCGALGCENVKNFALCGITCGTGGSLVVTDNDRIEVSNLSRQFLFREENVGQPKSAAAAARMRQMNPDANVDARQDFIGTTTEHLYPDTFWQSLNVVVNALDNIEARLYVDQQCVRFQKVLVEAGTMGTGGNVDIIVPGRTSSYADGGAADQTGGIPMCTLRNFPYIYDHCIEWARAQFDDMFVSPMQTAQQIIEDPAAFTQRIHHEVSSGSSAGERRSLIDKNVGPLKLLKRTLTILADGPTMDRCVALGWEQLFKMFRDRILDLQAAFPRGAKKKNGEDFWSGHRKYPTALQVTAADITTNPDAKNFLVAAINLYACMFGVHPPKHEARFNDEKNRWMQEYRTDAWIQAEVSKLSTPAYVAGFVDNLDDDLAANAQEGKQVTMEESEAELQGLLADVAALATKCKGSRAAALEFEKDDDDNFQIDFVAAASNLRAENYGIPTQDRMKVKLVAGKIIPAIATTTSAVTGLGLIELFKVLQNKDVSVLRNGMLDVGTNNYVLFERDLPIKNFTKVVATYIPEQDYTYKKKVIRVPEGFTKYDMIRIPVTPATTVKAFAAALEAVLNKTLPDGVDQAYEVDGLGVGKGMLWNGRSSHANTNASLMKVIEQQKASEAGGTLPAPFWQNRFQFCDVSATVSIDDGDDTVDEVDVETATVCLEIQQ
# [3] = biological target: Sialic acid-binding Ig-like lectin 9 (Homo sapiens) (UniProt Q9Y336); assay: Hs-Siglec9 ALPHAscreen SOP 20170721; details: 10 µM
# Chain of Sialic acid-binding Ig-like lectin 9 (Homo sapiens) (Q9Y336 whole entry): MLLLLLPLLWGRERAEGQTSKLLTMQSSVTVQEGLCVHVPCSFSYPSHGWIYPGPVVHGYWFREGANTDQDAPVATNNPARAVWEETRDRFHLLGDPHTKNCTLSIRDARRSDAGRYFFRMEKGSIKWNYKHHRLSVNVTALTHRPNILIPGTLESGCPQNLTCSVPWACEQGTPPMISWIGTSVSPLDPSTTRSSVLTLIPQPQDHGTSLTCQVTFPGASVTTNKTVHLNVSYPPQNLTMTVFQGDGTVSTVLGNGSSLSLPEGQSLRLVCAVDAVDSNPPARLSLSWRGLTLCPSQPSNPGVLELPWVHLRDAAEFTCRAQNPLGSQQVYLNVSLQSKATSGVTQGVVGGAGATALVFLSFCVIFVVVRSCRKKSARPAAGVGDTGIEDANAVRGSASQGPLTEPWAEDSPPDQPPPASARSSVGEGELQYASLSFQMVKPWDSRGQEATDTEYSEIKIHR
# [4] = system: Trypanosoma cruzi; assay: Trypanosoma cruzi phosphomannomutase and mannose-1-phosphate guanylyltransferase assay; type: functional; details: 10 µM
# [5] = biological target: T2, Arginase-2, mitochondrial (Homo sapiens) (UniProt P78540); assay: in vitro enzyme assay to detect the production of urea directly proportional to the activity of Arginase II; type: functional; details: 33.3 µM; further: in the data most compounds retested in dose-response had high values
# T2 sequence (whole entry): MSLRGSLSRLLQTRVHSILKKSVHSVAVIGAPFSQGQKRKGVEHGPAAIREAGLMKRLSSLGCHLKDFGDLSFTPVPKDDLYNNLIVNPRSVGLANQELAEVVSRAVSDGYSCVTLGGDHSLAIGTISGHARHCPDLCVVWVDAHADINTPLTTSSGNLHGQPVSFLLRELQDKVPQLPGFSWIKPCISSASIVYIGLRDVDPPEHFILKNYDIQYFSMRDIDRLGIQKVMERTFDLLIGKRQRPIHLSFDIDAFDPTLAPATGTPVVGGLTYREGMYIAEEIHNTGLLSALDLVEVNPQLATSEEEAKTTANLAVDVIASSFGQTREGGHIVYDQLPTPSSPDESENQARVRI
# [6] = biological target: T3, Proteasome subunit beta (Trypanosoma cruzi) (UniProt O96673); assay: Trypanosoma cruzi proteasome chymotrypsin-like activity (TcProtChymo) assay.; further: in the data most compounds retested in dose-response had high values; type: functional; details: 9.37 µM
# T3 sequence (whole entry): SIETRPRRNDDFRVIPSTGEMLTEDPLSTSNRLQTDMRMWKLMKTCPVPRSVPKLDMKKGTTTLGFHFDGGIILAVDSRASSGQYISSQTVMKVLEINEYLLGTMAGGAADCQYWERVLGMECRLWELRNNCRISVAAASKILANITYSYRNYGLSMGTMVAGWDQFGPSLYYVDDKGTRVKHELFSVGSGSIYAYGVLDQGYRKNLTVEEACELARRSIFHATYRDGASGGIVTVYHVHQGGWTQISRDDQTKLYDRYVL
# [7] = organism: Homo sapiens; assay: To identify inhibition of the IFN signalling (Jak-Stat) pathway via expression of an eGFP reporter gene under the control of an IFN-stimulated response element (ISRE) containing MxA promoter.; type: functional; details: 30 µM
# [8] = biological target: T4, Tyrosyl-tRNA synthetase, putative (Trypanosoma cruzi (strain CL Brener)) (UniProt Q4DSP6); assay: Trypanosoma cruzi tyrosyl tRNA synthetase (TcYRS) _High Tyrosine SOP; type: functional; details: 30 µM; further: in the data most compounds retested in dose-response had high values
# T4 sequence (whole entry): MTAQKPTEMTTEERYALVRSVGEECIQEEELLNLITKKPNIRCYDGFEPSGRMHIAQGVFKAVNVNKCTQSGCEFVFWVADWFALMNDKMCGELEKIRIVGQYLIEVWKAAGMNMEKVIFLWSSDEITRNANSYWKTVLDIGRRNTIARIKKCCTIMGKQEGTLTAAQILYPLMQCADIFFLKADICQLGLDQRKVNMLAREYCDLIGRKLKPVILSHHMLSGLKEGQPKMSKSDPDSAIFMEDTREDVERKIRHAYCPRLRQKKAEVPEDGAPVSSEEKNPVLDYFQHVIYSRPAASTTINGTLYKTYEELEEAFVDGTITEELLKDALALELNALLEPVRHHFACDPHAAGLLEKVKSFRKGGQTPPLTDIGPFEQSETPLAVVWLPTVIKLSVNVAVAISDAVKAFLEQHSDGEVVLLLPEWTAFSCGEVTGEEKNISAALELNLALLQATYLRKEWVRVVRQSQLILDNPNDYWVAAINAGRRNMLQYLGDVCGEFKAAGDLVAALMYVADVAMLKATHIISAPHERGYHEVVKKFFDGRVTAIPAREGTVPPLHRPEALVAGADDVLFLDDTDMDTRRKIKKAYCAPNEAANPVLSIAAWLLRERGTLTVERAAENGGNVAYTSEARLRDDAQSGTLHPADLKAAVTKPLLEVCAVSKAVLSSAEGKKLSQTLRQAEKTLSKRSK
# [9] = biological target: T4, Tyrosyl-tRNA synthetase, putative (Trypanosoma cruzi (strain CL Brener)); assay: Trypanosoma cruzi tyrosyl tRNA synthetase (TcYRS) SOP; type: functional; details: 30 µM
# [10] = biological target: Chromo domain-containing protein 1 (Saccharomyces cerevisiae (strain ATCC 204508 / S288c) (Baker's yeast)) (UniProt P32657); assay: ScCHD-1 Enzyme Inhibition Assay; type: functional; details: 30 µM; further: in the data most compounds retested in dose-response had high values
# Chain of Chromo domain-containing protein 1 (Saccharomyces cerevisiae (strain ATCC 204508 / S288c) (Baker's yeast)) (P32657 whole entry, the tested form may be a part): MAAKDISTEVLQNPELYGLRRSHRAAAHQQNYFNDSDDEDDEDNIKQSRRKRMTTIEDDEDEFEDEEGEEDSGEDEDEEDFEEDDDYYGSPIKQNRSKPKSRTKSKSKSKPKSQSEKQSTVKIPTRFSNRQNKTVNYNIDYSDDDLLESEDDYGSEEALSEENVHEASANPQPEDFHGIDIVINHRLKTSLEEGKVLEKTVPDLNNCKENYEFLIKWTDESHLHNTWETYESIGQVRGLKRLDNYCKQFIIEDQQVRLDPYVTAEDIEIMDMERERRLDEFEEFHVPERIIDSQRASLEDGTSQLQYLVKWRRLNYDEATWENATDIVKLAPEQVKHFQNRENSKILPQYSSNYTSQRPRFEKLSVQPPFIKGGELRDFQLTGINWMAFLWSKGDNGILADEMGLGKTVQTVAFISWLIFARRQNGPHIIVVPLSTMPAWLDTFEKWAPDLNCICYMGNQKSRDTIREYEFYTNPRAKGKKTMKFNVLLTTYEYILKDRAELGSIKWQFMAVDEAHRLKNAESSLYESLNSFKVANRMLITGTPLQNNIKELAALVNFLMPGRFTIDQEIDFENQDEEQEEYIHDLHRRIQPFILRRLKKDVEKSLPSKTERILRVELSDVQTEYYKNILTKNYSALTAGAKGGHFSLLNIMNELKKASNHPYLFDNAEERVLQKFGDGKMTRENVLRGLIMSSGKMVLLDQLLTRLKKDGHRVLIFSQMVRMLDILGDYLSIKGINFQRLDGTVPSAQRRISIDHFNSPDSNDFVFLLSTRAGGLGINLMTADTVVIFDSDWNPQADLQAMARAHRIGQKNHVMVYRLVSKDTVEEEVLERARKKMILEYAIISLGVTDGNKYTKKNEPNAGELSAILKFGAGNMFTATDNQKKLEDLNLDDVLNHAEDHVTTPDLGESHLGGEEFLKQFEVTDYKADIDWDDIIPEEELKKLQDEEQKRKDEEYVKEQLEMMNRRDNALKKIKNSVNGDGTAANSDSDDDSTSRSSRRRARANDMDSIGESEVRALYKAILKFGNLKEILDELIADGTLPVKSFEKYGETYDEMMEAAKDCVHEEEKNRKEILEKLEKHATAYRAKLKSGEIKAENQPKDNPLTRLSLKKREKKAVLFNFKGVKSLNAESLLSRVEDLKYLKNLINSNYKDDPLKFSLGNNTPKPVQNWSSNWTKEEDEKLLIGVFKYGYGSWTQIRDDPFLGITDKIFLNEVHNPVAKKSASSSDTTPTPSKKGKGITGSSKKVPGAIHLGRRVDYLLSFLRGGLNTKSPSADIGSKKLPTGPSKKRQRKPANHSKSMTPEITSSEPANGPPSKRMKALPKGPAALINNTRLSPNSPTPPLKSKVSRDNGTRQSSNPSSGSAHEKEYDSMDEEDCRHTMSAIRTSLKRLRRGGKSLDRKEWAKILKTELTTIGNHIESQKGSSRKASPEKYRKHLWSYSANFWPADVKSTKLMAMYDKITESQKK
Structure (SMILES),Percent Effect [1] [%],Percent Effect [2] [%],Percent Effect [3] [%],Percent Effect [4] [%],Percent Effect [5] [%],Percent Effect [6] [%],Percent Effect [7] [%],Percent Effect [8] [%],Percent Effect [9] [%],Percent Effect [10] [%]
Cn1nc2c(cc1=O)CN(Cc1nc(-c3cccs3)no1)CC2,-4.37,5.33,3.65,1.61,-1.77,13.7,12.3,-0.526,2.56,-8.34
CS(=O)(=O)c1cccc(C(N)c2ccc(F)c(F)c2)c1 (stereo not given),-6.37,5.33,1.99,-2.81,-2.66,4.16,23.5,7.89,15.4,-9.26
CCN(Cc1cccc2c1OCO2)C(=O)C(C)c1cccnc1 (stereo not given),-0.831,7.79,4.03,5.78,8.4,-0.702,4.49,3.92,11.8,-5.71
COCCNC(=O)c1cc(S(=O)(=O)N2CCCCC2)cs1,-1.54,0,-4.58,-1.07,1.05,14.6,19.3,0.532,2.44,2.87
O=C1CC2(CCN(CC3CC3)C2)CN1c1ccc2c(c1)OCO2 (stereo not given),-2.02,16.9,-7.72,1.07,25.9,21.6,-0.411,12.1,-48.7,-4.12
CCC(=O)N1CCC(Cc2nccnc2Nc2ccccn2)CC1,-5.27,4,-4.87,1.58,-1.77,-5.91,18.1,-4.23,-2.5,-20
CC(Cn1cccn1)NC(=O)N1CCN(Cc2cccs2)CC1 (stereo not given),-1.74,18.7,-3.71,5.42,-3.1,17.4,12.5,2.63,12.8,71.3
O=C(Nc1cccnc1)[C@H]1C[C@H]2OCC[C@H]2N(C(=O)c2ccsc2)C1,-4.32,11.7,13,4.58,17,10.5,-7.28,4.74,12.8,18.5
O=C1CC2(CCN(Cc3ccoc3)C2)CN1c1ccc2c(c1)OCO2 (stereo not given),-7.31,1.3,-0.448,1.85,0.81,4.68,4.43,7.89,10.3,-0.51
COc1cccc(-n2nnc(C(=O)N3CCCC3)c2C)c1,-0.683,10.3,-7.88,2.72,4.92,7.25,6.63,7.18,13.2,-3.38
CN1[C@H](CN2CCCC2)C[C@@H]2CN(C(=O)Cc3cccs3)CC[C@@H]21,-2.98,16.9,-1.33,-3.56,0,5.75,2.07,7.73,2.5,-11.2
Cc1cc(NC(=O)CN2CCCC2c2noc(C(C)C)n2)n(C)n1 (stereo not given),0.91,-42.7,2.01,0,-0.444,4.67,-3.3,2.63,5.13,0.723
Cc1nc(-c2nnc[nH]2)sc1C(=O)N(Cc1cccnc1)C1CC1,-4.44,12.8,-5.72,6.67,-0.41,7.42,9.73,2.39,18.1,-6.07
O=C(C1CCC1)N1CCn2c(COc3ncccn3)nnc2C1,-7.65,3.9,-3.93,-5.36,-11.7,12.8,6.38,0.526,5.13,-2.55
O=C(Cn1cc(-c2ccccc2)ncc1=O)Nc1nnc[nH]1,-1.82,8.11,4.37,2.42,8.74,20.4,-1.74,6.92,19.5,83.7
Cn1cnc2c1CCN(CCS(=O)(=O)c1ccccc1)C2,-3.11,2.67,3.94,2.21,-5.32,3.48,20.9,0.526,5.13,-6.73
CN(Cc1cn2ccccc2c1C#N)C1CCCN(c2cccnn2)C1 (stereo not given),-1.94,-15.6,10.5,1.31,-3.07,13.7,6.2,13.7,9.41,-7.9
CC(=O)N1CCC2(CCN(C(=O)c3ccc(C)c(C(F)(F)F)c3)CC2)C1,-3.18,14.3,1.63,-7.69,7.29,19.5,17.8,7.89,0,-3.98
c1cnc(N2CCC3(CCN(CC4CC4)CC3)CC2)nc1,-6.61,3.9,-1.99,-2.82,-5.67,6.09,-6.66,5.79,12.8,-1.89
Cc1noc(C2CCN(C(=O)CN(C)c3ccc(Cl)cn3)CC2)n1,-1.77,12.8,-5.03,4.6,6.56,8.11,3.6,8.13,20.5,-1.95
CC(=O)N1CCOC2(CCN(C(=O)c3cnoc3C)CC2)C1,-3.9,-1.3,2.36,0.682,-0.405,0.441,-5.16,2.63,5.13,2.4
